Measurements: PubChem BioAssay (NCATS)
Records with an inconclusive call do not appear. The source made the active and inactive calls. Calls follow the shape of the dose curve; as a rule, active = well fitted curve in the direction sought with a large enough effect; inconclusive = small, poorly fitted or top-dose-only effect, or another doubt; inactive = no such curve, though single readings can be large; an effect the other way counts as inactive or inconclusive.

Experiments:
[1] = molecular target: Nuclear receptor subfamily 1 group I member 3 (Homo sapiens) (UniProt Q14994); test: qHTS for Constitutive Androstane Receptor (CAR) Agonist screened against the NCATS CANVASS Library (AID 1347373);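 also: every well also contained 1.5 µM PK11195 alongside the test compound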
Method in brief: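 Agonist mode with 1.5uM PK11195 present: compounds for 24hr on HepG2-hCAR-CYP2B6 cells. CellTiter-Fluor fluorescence (ex 405, em 540 nm) gives viability; ONE-Glo luminescence reports CAR activation.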

[2] = qHTS for Hypoxia signaling pathway (HIF-1) antagonists against the NCATS CANVASS Library (AID 1347374);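 also: HRE-bla ME-180 cells stimulated with cobalt chloride to stabilize HIF-1alpha; series mostly up to about 38 µM; nearly all actives have a fitted effect of over 60% in size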
Method in brief: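 Antagonism scored as loss of CoCl2-driven (60 uM stock added) HRE beta-lactamase signal, read by CCF4 FRET at 460/530 nm. Compounds were tested in an 11-point series on ME-180 reporter cells for 17 hrs at 37C, with parallel CellTiter-Glo cytotoxicity.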

[3] = qHTS for Hypoxia signaling pathway (HIF-1) agonists against the NCATS CANVASS Library (AID 1347375)
Method in brief: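 Beta-lactamase reporter under HRE control in ME-180 cells; compounds (11-point qHTS series) added after 5 hrs plating, then 17 hrs at 37C. FRET substrate read after 2 hr; same-well CellTiter-Glo luminescence gave viability and normalization.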

[4] = 10-beta competent E. coli microbial cell viability qHTS against the NCATS CANVASS Library (AID 1347376); also: series mostly up to about 46 µM
Method in brief: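 Read-out: BacTiter-Glo ATP luminescence, taken 20 min after reagent addition. Beforehand, 10-beta competent E. coli at 0.2 OD had been incubated overnight at 37C with compounds at 11 concentrations.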

[5] = DH5-alpha competent E. coli microbial cell viability qHTS against the NCATS CANVASS Library (AID 1347377)
Method in brief: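 Bacterial viability as ATP-dependent luminescence (BacTiter-Glo), read after overnight 37 °C exposure of DH5-alpha competent E. coli to compounds in 11-point titration.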

[6] = qHTS for H2AX Agonists against the NCATS CANVASS Library (AID 1347378)
Method in brief: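 CHO-K1 cells (1000/well, overnight at 37C) exposed to compounds at several concentrations for 3 hr at 37C, 0.76% DMSO final. Lysates read by TR-FRET (phospho-H2AX S139 Eu-cryptate antibody / H2AX-d2 antibody) after 24 hr at room temperature; 665/615 nm ratio.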

[7] = qHTS for Inflammasome Signaling Inhibitors: IL-1-beta AlphaLISA screen against the NCATS CANVASS Library (AID 1347379);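 also: human THP-1 cells primed with LPS then triggered with ATP; secreted IL-1B measured as AlphaLISA emission at 615 nm; lower signal means less IL-1B release which is the wanted effect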
Text: Natural products and their derivatives continue to be wellsprings of nascent therapeutic potential. However, many laboratories have limited resources for biological evaluation, leaving their previously isolated or synthesized compounds largely or completely untested. To address this issue, the Canvass library of natural products was assembled (https://tripod.nih.gov/canvass), in collaboration with academic and industry researchers, for quantitative high-throughput screening (qHTS) across a diverse set of cell-based and biochemical assays. […] The library was formatted into 1536-well plates and evaluated in 50 qHTS (in an 11-pnt concentration series) bioassays with broad scope of disease-relevant mechanisms. The resulting data set from 50 different assays was then systematically analyzed to identify overall trends and specific natural products with interesting biological activities. […]
IL-1-beta qHTS protocol: Three microliters containing 3000 THP-1 cells were dispensed into the wells of solid, white, tissue culture treated Greiner 1,536-well plates. […] The AlphaLISA signal was read by a PerkinElmer EnVision plate reader with an ultrasensitive luminescence detector and 1536 Plate HTS AlphaScreen aperture (excitation of 680nm and emission of 615nm).

[8] = Inflammasome Signaling qHTS Counterscreen: IL-1-beta AlphaLISA counterscreen against the NCATS CANVASS Library (AID 1347381);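 also: cell-free check with purified IL-1β in medium and no THP-1 cells; series mostly up to about 57 µM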
Method in brief: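 Purified IL-1-beta (4 pg/well) + compound, 11-pt conc. series; acceptor beads 6 ug/mL + biotin-Ab 0.6 nM final, 1 h RT; SA-donor 24 ug/ml final, 30 min dark RT; read ex 680/em 615.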

[9] = Cytotoxicity qHTS for assessment of Hepg2 cells membrane integrity screened against the NCATS CANVASS Library (AID 1347387)
Method in brief: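 Membrane damage quantified as fluorescent LDH-release signal (ex 560, em 590 nm) in HepG2 cells treated 5 hr at 37C. qHTS format, 11 concentrations spanning 0.59 nM - 46 uM final, cells plated at 2000 per well the night before.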

[10] = qHTS for Activators of p53 Stress Response Pathway screened against the NCATS CANVASS Library (AID 1347388)
Method in brief: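 p53RE-bla HCT-116 cells (4000/well) were plated 5 h at 37C, exposed to compounds for 16 h at 37C over an 11-point concentration series, then loaded with CCF4 for 2 h at room temperature; 460/530 nm emission ratio read.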

Measured: outcome

Chain of Nuclear receptor subfamily 1 group I member 3 (Homo sapiens) (Q14994 whole entry, looked up): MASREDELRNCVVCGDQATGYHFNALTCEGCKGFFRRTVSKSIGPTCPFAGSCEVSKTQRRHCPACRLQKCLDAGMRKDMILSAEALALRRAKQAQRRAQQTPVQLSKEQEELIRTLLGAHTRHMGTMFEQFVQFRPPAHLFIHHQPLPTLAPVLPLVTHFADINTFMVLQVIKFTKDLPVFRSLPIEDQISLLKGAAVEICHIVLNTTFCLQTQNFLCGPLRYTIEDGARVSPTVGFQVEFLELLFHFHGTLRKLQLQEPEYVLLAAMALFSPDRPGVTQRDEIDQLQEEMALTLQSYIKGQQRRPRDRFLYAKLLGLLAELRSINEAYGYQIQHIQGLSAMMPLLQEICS

C[C@@H]1O[C@@H](OC[C@H]2O[C@@H](Oc3c(-c4ccc(O)c(O)c4)oc4cc(O)cc(O)c4c3=O)[C@H](O)[C@@H](O)[C@@H]2O)[C@H](O)[C@H](O)[C@H]1O
inactive: all assays above
